For 7 compounds, z-score and composite z-score results are on record in PubChem BioAssay.

Assay [1] in a line: compound effects on lung adenocarcinoma cell viability – A549, calcein-AM fluorescence, 48 h, basal, profiling panel (AID 1162). Further: test concentration not given here. As to conditions: higher = more signal.
A short description of assay [2]: compound effects on differentiated 3T3-L1 adipocyte viability – cell-based, 3T3-L1 adipocytes, calcein-AM fluorescence, 48 h, basal, profiling panel (AID 1163). Further: test concentration not given here. The note with it: 3T3-L1 adipocytes viability, higher = more signal.
A short description of assay [3]: compound effects on hepatocellular carcinoma cell viability – HepG2, calcein-AM fluorescence, 48 h, basal, profiling panel (AID 1164). Further: test concentration not given here. As to conditions: higher = more signal.
Assay [4] in a line: compound effects on multiple myeloma cell viability – MM1S, calcein-AM fluorescence, 48 h, basal, profiling panel (AID 1165).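 Further: viability of MM1S multiple myeloma cells under basal unstimulated conditions; test concentration not given here.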 The note with it: higher = more signal.
Assay [5] can be described thus: calcein-AM signal in unstimulated myeloma cells – cell-based, calcein-AM fluorescence, 48 h, PK04 Diversity Set, profiling panel (AID 1166).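 Further: cells grown under basal conditions without added stimulus; test concentration not given here.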 The note with it: RPMI8226 myeloma viability, higher = more signal.
Assay [6] can be described thus: JC-1 mitochondrial signal, unstimulated HepG2 cells – cell-based, JC-1 fluorescence, 24 h, 100 nL compound, profiling panel (AID 1167). Further: test concentration not given here. As to conditions: HepG2 mitochondrial potential, higher = more signal.
Assay [7] can be described thus: JC-1 mitochondrial signal, unstimulated adipocytes – cell-based, JC-1 fluorescence, 3T3-L1 adipocytes, 24 h, 100 nL compound, profiling panel (AID 1168). Further: test concentration not given here. As to conditions: JC-1 mitochondrial fluorescence, higher = more signal, called active from +8 up or from −8 down.
A short description of assay [8]: JC-1 mitochondrial signal, unstimulated myeloma cells – cell-based, JC-1 fluorescence, RPMI8226, 24 h, 100 nL compound, profiling panel (AID 1169). Further: test concentration not given here. The note with it: JC-1 mitochondrial potential fluorescence, higher = more signal.
Assay [9] is described as follows: JC-1 mitochondrial signal, unstimulated MM1S myeloma – cell-based, JC-1 fluorescence, 24 h, 100 nL compound, profiling panel (AID 1170). Further: test concentration not given here. As to conditions: MM1S mitochondrial potential, higher = more signal.
Assay [10] is described as follows: resazurin metabolic signal in A549 cells – cell-based, resazurin fluorescence, 24 h, PK04 Diversity Set, profiling panel (AID 1171). Further: test concentration not given here. As to conditions: A549 viability, higher = more signal, called active from +8 up or from −8 down.
The nature of assay [11]: resazurin metabolic signal in HepG2 cells – cell-based, resazurin fluorescence, 24 h, PK04 Diversity Set, profiling panel (AID 1172). Further: test concentration not given here. The note with it: HepG2 viability, higher = more signal.
A short description of assay [12]: budding yeast growth changes without added modifier – OD600, strain BY4716, 24 h, basal condition, primary screen (AID 1173). The note with it: S. cerevisiae BY4716 growth, OD600, 24 h; higher = more signal, called active from +8 up or from −8 down.
Assay [13] in a line: viability profiling in MM1S myeloma cells – cell-based, resazurin fluorescence, basal, 24 h, PK04 Diversity Set, profiling panel (AID 1174). Further: test concentration not given here. The note with it: higher = more signal, called active from +8 up or from −8 down.
The target of assay [14] is Dihydroorotate dehydrogenase (quinone), mitochondrial (Plasmodium falciparum (isolate 3D7)) (UniProt Q08210). The assay is described as follows: inhibition of P. falciparum DHODH – biochemical, C-terminal His tag, absorbance 600 nm, primary screen (AID 1175).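 Further: recombinant parasite enzyme with a five histidine tag at its C terminus; test concentration not given here.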 The note with it: PfDHODH enzyme, DCIP absorbance 600 nm; higher = more signal, called active from +8 up or from −8 down.

Assay [15] can be described thus: inhibition of PAO1 biofilm formation – strain PAO1, LB-PBS medium, absorbance 600 nm, primary screen (AID 1176). Further: test concentration not given here. As to conditions: P. aeruginosa PAO1 growth/biofilm, A600, 12 h; higher = more signal.
The nature of assay [16]: growth modulation of vineyard yeast isolate – strain RM11-1a, OD600, basal, 24 h, primary screen (AID 1177).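 Further: cultures grown under basal conditions with no added stressor; test concentration not given here.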 As to conditions: S. cerevisiae RM11-1a growth, OD600, 24 h; higher = more signal, called active from +8 up or from −8 down.
The nature of assay [17]: growth of efflux-deficient E. coli DRC39 – strain DRC39, OD650, 24 h, E. coli filamentation inducers, primary screen (AID 1178).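 Further: growth measured as culture turbidity by optical density at 650 nm; test concentration not given here.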 The note with it: E. coli DRC39 acrAB, higher = more signal, called active from +8 up or from −8 down.
A short description of assay [18]: growth of efflux-deficient E. coli DRC39 – strain DRC39, OD650, 48 h, E. coli filamentation inducers, primary screen (AID 1179).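 Further: screen aims at cell division blockers that make cells filament.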 The note with it: E. coli DRC39 delta-acrAB growth, higher = more signal, called active from +8 up or from −8 down.
Assay [19] is described as follows: viability profiling in RPMI8226 myeloma cells – cell-based, resazurin fluorescence, basal, 24 h, PK04 Diversity Set, profiling panel (AID 1180).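 Further: RPMI8826 multiple myeloma cell line at 5000 cells per well; test concentration not given here.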 As to conditions: higher = more signal.
Assay [20] deals with E3 ubiquitin-protein ligase XIAP (Homo sapiens) (UniProt P98170). The assay is described as follows: small molecules binding XIAP protein – biophysical, small-molecule microarray, fluorescence 635 nm, primary screen (AID 1181).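 Further: score merges 667 nm emission and signal to noise over triplicate slides.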 As to conditions: higher = more signal.

The structures appear in SMILES notation. The source made the active and inactive calls. Unless noted, how the calls were made is not given here.

Sequence of Dihydroorotate dehydrogenase (quinone), mitochondrial (Plasmodium falciparum (isolate 3D7)) (Q08210 whole entry, looked up): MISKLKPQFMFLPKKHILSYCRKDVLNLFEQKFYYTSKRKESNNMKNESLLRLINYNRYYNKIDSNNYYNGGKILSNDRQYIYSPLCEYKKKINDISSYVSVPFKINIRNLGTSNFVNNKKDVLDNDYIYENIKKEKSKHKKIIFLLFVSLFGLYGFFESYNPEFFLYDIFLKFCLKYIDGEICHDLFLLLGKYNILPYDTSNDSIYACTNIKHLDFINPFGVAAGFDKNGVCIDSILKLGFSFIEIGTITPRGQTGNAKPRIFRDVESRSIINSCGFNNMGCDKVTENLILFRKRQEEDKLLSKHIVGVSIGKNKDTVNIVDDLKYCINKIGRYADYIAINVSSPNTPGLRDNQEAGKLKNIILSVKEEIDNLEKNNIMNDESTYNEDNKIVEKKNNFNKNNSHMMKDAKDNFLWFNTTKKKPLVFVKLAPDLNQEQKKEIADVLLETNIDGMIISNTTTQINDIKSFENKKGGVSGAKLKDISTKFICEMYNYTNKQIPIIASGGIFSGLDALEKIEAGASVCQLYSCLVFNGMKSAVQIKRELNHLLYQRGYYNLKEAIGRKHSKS
Sequence of E3 ubiquitin-protein ligase XIAP (Homo sapiens) (P98170 whole entry, looked up): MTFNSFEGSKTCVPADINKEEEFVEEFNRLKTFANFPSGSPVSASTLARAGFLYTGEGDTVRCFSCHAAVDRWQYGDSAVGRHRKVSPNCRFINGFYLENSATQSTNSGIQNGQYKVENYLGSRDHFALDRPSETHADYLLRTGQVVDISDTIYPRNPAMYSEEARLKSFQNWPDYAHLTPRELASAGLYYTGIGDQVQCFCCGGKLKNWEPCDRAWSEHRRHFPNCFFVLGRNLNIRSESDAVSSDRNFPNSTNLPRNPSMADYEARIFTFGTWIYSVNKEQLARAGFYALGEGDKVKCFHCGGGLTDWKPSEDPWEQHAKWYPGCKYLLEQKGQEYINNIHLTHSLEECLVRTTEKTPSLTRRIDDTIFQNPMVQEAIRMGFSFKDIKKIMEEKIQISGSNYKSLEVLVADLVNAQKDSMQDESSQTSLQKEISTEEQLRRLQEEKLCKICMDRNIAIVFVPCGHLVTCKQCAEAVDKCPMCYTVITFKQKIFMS

For the compound `N[C@@H](Cc1ccccc1)Cn1cc(-c2ccccc2)nn1`, the z-score in assay [1] is -0.192; in [2] it was -0.711; in assay [3] it was -0.0622; in assay [4] it was -1.57; in [5], -0.0672; in [6], 1.18. The z-score in [7] is 0.399 (inactive); in [8] it was -0.515; in assay [9] it was 0.137; in assay [10], 0.837 (inactive); in assay [11], -0.473; in assay [12] it was -2.26 (inactive). Further, the z-score in assay [13] was -0.29 (inactive); in assay [15], 0.444 (inactive); in assay [16], -0.519 (inactive); in [17], 0.405 (inactive); in assay [18], -0.679 (inactive); in assay [19], -0.587. Also, the figures for the composite z-score in [14] and in assay [20] were 1.11 (inactive) and -0.377, respectively.

For `C=CCN1C(=O)[C@]2(O[C@H](CCO)[C@@H]([Si](C)(C)c3ccc(OC)cc3)[C@@H]2C)c2cc(NC(=O)[C@H](C)O)ccc21`, the z-score in [1] was -1.18; in [2] it was 0.449; in assay [3], -1.92; in assay [4], -2.85; in assay [5] it was -4.33; in [6], -1.55. The z-score in assay [7] is -0.612 (inactive); in assay [8], -1.03; in [9] it was -0.061; in assay [10], -0.848 (inactive); in assay [11] it was -0.646; in assay [12], -0.151 (inactive). Further, the z-score in assay [13] is -1.43 (inactive); in assay [15] it was 0.0943 (inactive); in assay [16], 2.79 (inactive); in assay [17] it was -0.483 (inactive); in assay [18], -0.955 (inactive); in assay [19], -2.8. The results for the composite z-score in [14] and in assay [20] were 0.235 (inactive) and 0.0223, respectively.

Consider `[N-]=[N+]=NCc1ccccc1[C@@H]1OC(c2ccc(OCCCO)cc2)=N[C@]1(Cc1ccccc1)C(=O)N1CCCCC1`, for which the z-score was 0.251 in [1]; 0.445 in assay [2]; 0.525 in assay [3]; -0.604 in assay [4]; -3.3 in [5]; -0.227 in assay [6]. Also, the z-score in [7] was 0.467 (inactive); in assay [8] it was -1.23; in assay [9], -0.354; in [10], 0.583 (inactive); in assay [11] it was -0.596; in assay [12], -1.11 (inactive). Further, the z-score in assay [13] was -1.3 (inactive); in assay [15], -0.621 (inactive); in assay [16], 1.48 (inactive); in [17], 0.775 (inactive); in [18], 0.345 (inactive); in [19] it was -0.94. For the same compound, the composite z-score in [14] is 0.678 (inactive); in assay [20], -0.257.

Regarding `COC(=O)[C@@]1(Cc2ccc(OC)cc2)[C@H]2c3cc(C(=O)N4CCCC4)n(Cc4ccccn4)c3C[C@H]2CN1C(=O)c1ccccc1`, the z-score in assay [1] is -0.87; in [2] it was 0.588; in assay [3] it was -0.379; in [4], -1.9; in assay [5], -0.676; in assay [6] it was 1.85. In addition, the z-score in assay [7] is -0.85 (inactive); in assay [8], 0.556; in assay [9] it was 0.208; in assay [10] it was -0.823 (inactive); in assay [11], -1.73; in [12], 2.39 (inactive). Further, the z-score was -1.07 (inactive) in assay [13]; 0.743 (inactive) in [15]; 1.13 (inactive) in assay [16]; -0.564 (inactive) in assay [17]; 0.147 (inactive) in assay [18]; -2.2 in assay [19]. Besides, the composite z-score in assay [14] is 0.81 (inactive); in [20], 0.0379.

Turning to `CN(C)CCCCCCNC(=O)[C@H]1C[C@H]2C(=O)N[C@@H](CCCCN)C(=O)N2[C@H]1c1ccc(O)cc1`, the z-score in [1] is -0.466; in assay [2], 0.71; in assay [3] it was 0.266; in assay [4] it was -1.05; in assay [5] it was -0.0908; in assay [6] it was 0.758. Besides, the z-score in assay [7] is -0.935 (inactive); in assay [8], -0.773; in [9], 0.237; in assay [10], 0.283 (inactive); in assay [11], -0.807; in assay [12], 0.293 (inactive). Also, the z-score is -0.249 (inactive) in assay [13]; 0.808 (inactive) in [15]; 0.0384 (inactive) in assay [16]; -0.108 (inactive) in [17]; 0.267 (inactive) in assay [18]; 0.263 in [19]. Further, the figures for the composite z-score in assay [14] and in assay [20] were 1.31 (inactive) and 2.64, respectively.

With `O=c1cccc(C=Cc2ccccc2)o1`, the z-score in assay [1] is -0.523; in assay [2], -0.601; in [3] it was 0.645; in assay [4], -0.571; in assay [5] it was -0.743; in assay [6], 0.053. Moreover, the z-score in assay [7] was 0.355 (inactive); in assay [8], 0.629; in assay [9], -0.969; in [10], 0.261 (inactive); in [11], 0.266; in assay [12] it was -2.09 (inactive). Besides, the z-score was 0.835 (inactive) in assay [13]; -0.212 (inactive) in [15]; -0.0064 (inactive) in assay [16]; -0.131 (inactive) in assay [17]; 0.761 (inactive) in assay [18]; -0.0628 in [19]. For the same compound, the composite z-score in [14] is 0.0681 (inactive); in assay [20] it was -0.248.

On to `CC(C)NC(=O)[C@@H]1c2ccccc2C(=O)N(Cc2ccccc2Cl)[C@H]1c1ccc(CO)cc1`, for which the z-score in assay [1] was 1.97; in assay [2], 0.84; in assay [3], 1.23; in assay [4], 0.0027; in assay [5] it was 0.665; in [6] it was 2.42. Further, the z-score in assay [7] was -0.466 (inactive); in assay [8], -0.195; in assay [9], -0.615; in assay [10] it was 1.46 (inactive); in assay [11], 1.6; in assay [12], -0.197 (inactive). The z-score in assay [13] was -0.27 (inactive); in [15], 0.183 (inactive); in [16], 0.358 (inactive); in assay [17], 0.696 (inactive); in [18] it was 0.661 (inactive); in assay [19] it was 0.131. Moreover, the composite z-score is 0.233 (inactive) in assay [14] and 0.103 in assay [20].
